Values quoted from earlier work as cited in PubChem BioAssay AID977611.
Out of some 3,900 compounds screened, about 3,900 (100%) were called active. No cut-off is given here; in the data, nearly all actives have Kd up to about 4200 µM. The set was probably picked from earlier hits. The list shows a part of the results. Positions of bridges follow the written chain, without caps; N, C: chain ends. Bridge positions count the residues as written; N and C are the ends. Where a SMILES comes first, the peptide text is derived from it. Non-standard residues stand in square brackets, D forms with d. Square brackets hold non-standard residues; d marks the D form. Residues, ends and D or L forms follow the SMILES beside them. Peptide text beside a SMILES is read from it. Orn(CH(NH2)2) = NC(N)NCCC[C@H](N)C(=O)O

Assay: PubChem AID 977611
Settings: PDB protein-ligand complexes, literature Kd

O=P(O)(O)OC[C@H]1OC(O[C@@H]2O[C@H](CO)[C@@H](O)[C@H](O)[C@H]2O)[C@H](O)[C@@H](O)[C@@H]1O (some centres undefined)
Kd (protein: trehalose operon repressor, PDB entry 1BYK): 10000 nM (active)

OC[C@H]1CNC[C@@H](O[C@H]2O[C@H](CO)[C@@H](O)[C@H](O)[C@@H]2O)[C@@H]1O
Kd (protein: GLYCOSYL HYDROLASE FAMILY 71 BxGH99, PDB entry 4v27): 217 nM (active)

OC[C@H]1O[C@H](O[C@H]2[C@@H](O)[C@@H](CO)O[C@@H](O[C@H]3[C@H](O)[C@@H](O)[C@H](O)O[C@@H]3CO)[C@@H]2O)[C@H](O)[C@@H](O)[C@H]1O
Kd (protein: PA-I GALACTOPHILIC LECTIN, PDB entry 2vxj): 68000 nM (active)

CC(C)C[C@H]1NC(=O)[C@@H](Cc2c[nH]c3ccccc23)NC(=O)[C@@H](CCC(N)=O)NC(=O)[C@@H](Cc2c[nH]c3ccccc23)NC(=O)[C@@H](CCC(=O)O)NC(=O)[C@H]2CCCN2C(=O)[C@@H](Cc2ccc(O)cc2)NC(=O)[C@@H](CC(=O)O)NC(=O)[C@H](NC(=O)[C@@H](C)NC(=O)CNC(=O)[C@H](N)CCCCN)CSSC[C@H](C(=O)N[C@H](C)C(=O)N[C@H](C)C(=O)O)NC1=O
Kd (protein: gp41 N-peptide, PDB entry 2r5b): 2.5 nM (active)
Kd (protein: gp41 N-peptide, PDB entry 2r5d): 0.07 nM (active)

C[C@@H]1NC(=O)[C@@H]2CSSC[C@H](NC(=O)CN)C(=O)N[C@@H](CSSC[C@@H](C(N)=O)NC(=O)[C@H](CCCNC(N)N)NC(=O)[C@H](Cc3c[nH]c4ccccc34)NC1=O)C(=O)N[C@@H](CO)C(=O)N[C@@H](CC(=O)O)C(=O)N1CCC[C@H]1C(=O)N[C@@H](CCCNC(N)N)C(=O)N2
Kd (protein: A-AChBP, PDB entry 2byp): 0.88 nM (active)

CC(=O)N[C@@H](C)C(=O)N[C@@H](CC(C)C)C(=O)N[C@H]1CSSC[C@@H](C(=O)N[C@@H](CCC(N)=O)C(=O)N[C@@H](Cc2ccccc2)C(=O)N[C@H](C(=O)N[C@@H](CCC(=O)O)C(N)=O)C(C)C)NC(=O)[C@H](Cc2ccc(O)cc2)NC(=O)[C@H](Cc2c[nH]c3ccccc23)NC(=O)[C@H](CCCNC(N)N)NC(=O)[C@H](CC(=O)O)NC(=O)[C@H](C(C)C)NC(=O)[C@H](CCCNC(N)N)NC(=O)[C@@H]2CCCN2C(=O)[C@H](CC(=O)O)NC(=O)[C@H](CC(=O)O)NC1=O (Ac-ALCDDP[Orn(CH(NH2)2)]VD[Orn(CH(NH2)2)]WYCQFVE-NH2; disulfide 3-13)
Kd (protein: des-gla factor viia (heavy chain), PDB entry 1dva): 8.5 nM (active)

CC[C@H](C)[C@H](NC(C)=O)C(=O)N[C@@H](CO)C(=O)N[C@@H]1C(=O)N[C@@H](CCCN=C(N)N)C(=O)N[C@H]2CCCCNC(=O)CC[C@@H](C(=O)O)NC(=O)[C@@H]3CCC(=O)OC[C@H](NC(=O)[C@@H]4CCCN4C(=O)[C@H](Cc4ccc(O)cc4)NC2=O)C(=O)N[C@@H](CC(=O)O[C@@H]1C)C(=O)N[C@@H](Cc1c[nH]c2ccccc12)C(=O)N3 (Ac-ISTRKYPSDWEE-OH; ester 3-9, 8-11; lactam 5-12)
Kd (protein: Bovine Cationic trypsin, PDB entry 4ktu): 685 nM (active)

CC(C)C[C@H](NC(=O)[C@@H]1CSSC[C@@H]2NC(=O)[C@H](CC(N)=O)NC(=O)[C@@H](N)CSSC[C@H](NC(=O)[C@H](CC(C)C)NC(=O)[C@H](Cc3ccccc3)NC(=O)[C@H]([C@@H](C)O)NC(=O)[C@H](CCC(=O)O)NC(=O)[C@@H]3CCCN3C(=O)[C@H](C)NC(=O)[C@H](CCCCN)NC2=O)C(=O)N[C@@H](Cc2ccc(O)cc2)C(=O)N[C@@H](Cc2c[nH]c3ccccc23)C(=O)N[C@@H](CCCNC(N)N)C(=O)N1)C(=O)N[C@@H](CCC(N)=O)C(=O)N[C@@H](Cc1c[nH]cn1)C(N)=O (H-CNCKAPETFLCYW[Orn(CH(NH2)2)]CLQH-NH2; disulfide 1-11, 3-15)
Kd (protein: E3 ubiquitin-protein ligase Mdm2, PDB entry 3iux): 25.1 nM (active)

CC[C@H](C)[C@H](N)C(=O)N[C@H](C(=O)NCC(=O)NCC(=O)N[C@H]1CSSC[C@@H](C(=O)O)NC(=O)[C@H](CCC(=O)O)NC(=O)[C@H](CCC(=O)O)NC(=O)[C@H](CCCN=C(N)N)NC(=O)[C@H](CC(=O)O)NC(=O)[C@H](CCSC)NC(=O)[C@H](Cc2c[nH]c3ccccc23)NC(=O)[C@H](Cc2ccc(O)cc2)NC(=O)[C@@H]2CCCN2C1=O)[C@@H](C)CC (H-IIGGCPYWMDREEC-OH; disulfide 5-14)
Kd (protein: Hepatocyte growth factor HGF-Beta V495, PDB entry 4o3u): 400 nM (active)

N#Cc1c(O)c2c(-c3ccc(Br)cc3)c(Br)sc2[nH]c1=O
Kd (protein: 5'-AMP-activated protein kinase catalytic subunit AMPK alpha1-belta1-gamma1, PDB entry 4qfs): 900 nM (active)

N#Cc1c(O)c2c(-c3ccc(-c4ccccc4O)cc3)c(Cl)sc2[nH]c1=O
Kd (protein: 5'-AMP-activated protein kinase catalytic subunit AMPK alpha1-belta1-gamma1, PDB entry 4qfr): 7.4 nM (active)

Cc1nc2c(=O)[nH]c(=O)[nH]c2n(C[C@H](O)[C@H](O)[C@H](O)CO)c1=O
Kd (protein: Major histocompatibility complex class I-related gene protein, PDB entry 4l4v): 1650 nM (active)

CCNc1cc2c(cc1C)C(c1ccccc1C(=O)OCC)c1cc(C)c(NCC)cc1O2
Kd (protein: Putative regulatory protein, PDB entry 3vvz): 26400 nM (active)

C[C@@H](O)CN1CC2=C(C1)c1ccccc1Nc1ccccc12
Kd (protein: Renin, PDB entry 4gj9): 500000 nM (active)

CC[C@H](C)[C@H](NC(=O)CNC(=O)[C@@H](N)CCC(N)=O)C(=O)N[C@H](C(=O)N[C@@H](CCCCN)C(=O)N1CCC[C@H]1C(=O)N[C@@H](C)C(=O)N[C@H](C(=O)N[C@@H](CCCNC(N)N)C(=O)N[C@@H](CCCNC(N)N)C(=O)N[C@@H](CC(C)C)C(=O)N[C@@H](C)C(=O)N[C@@H](CCCNC(N)N)C(=O)N[C@@H](CCCNC(N)N)C(=O)NCC(=O)O)[C@@H](C)CC)[C@@H](C)O (H-QGITKPAI[Orn(CH(NH2)2)][Orn(CH(NH2)2)]LA[Orn(CH(NH2)2)][Orn(CH(NH2)2)]G-OH)
Kd (protein: Histone-binding protein RBBP7, PDB entry 3cfs): 1100 nM (active)

CC[C@H](C)[C@H](NC(=O)CNC(=O)[C@H](CCC(N)=O)NC(=O)[C@@H](NC(=O)[C@H](CC(N)=O)NC(=O)[C@@H](N)CC(=O)O)[C@@H](C)CC)C(=O)N[C@H](C(=O)N[C@@H](CCCCN)C(=O)N1CCC[C@H]1C(=O)N[C@@H](C)C(=O)N[C@H](C(=O)N[C@@H](CCCNC(N)N)C(=O)N[C@@H](CCCNC(N)N)C(=O)N[C@@H](CC(C)C)C(=O)N[C@@H](C)C(=O)N[C@@H](CCCNC(N)N)C(=O)N[C@@H](CCCNC(N)N)C(=O)NCC(=O)O)[C@@H](C)CC)[C@@H](C)O (H-DNIQGITKPAI[Orn(CH(NH2)2)][Orn(CH(NH2)2)]LA[Orn(CH(NH2)2)][Orn(CH(NH2)2)]G-OH)
Kd (protein: Histone-binding protein RBBP7, PDB entry 3cfv): 900 nM (active)

O[C@@H]1[C@H](O)CO[C@](O)(CO[P+](O)(O)O)[C@H]1O
Kd (protein: GLUCOKINASE REGULATORY PROTEIN, PDB entry 4bb9): 1000 nM (active)

O=C(NCCC1C=CCCC1)Nc1ccc2nnsc2c1 (centres undefined)
Kd (protein: Protein arginine N-methyltransferase 3, PDB entry 3smq): 9500 nM (active)

OC[C@H]1O[C@@H](Oc2ccc([C@@H](c3ccc(O)c(Cl)c3)c3ccccc3S(O)(O)O)cc2Cl)[C@H](O)[C@@H](O)[C@H]1O
Kd (protein: PA-I galactophilic lectin, PDB entry 4lk6): 6300 nM (active)

C/C(=C/C=C/C(C)=C/C(=O)O)Cc1cccc2ccc(C)cc12
Kd (protein: Retinoic acid receptor RXR-alpha, PDB entry 4poj): 8 nM (active)

NCc1ccc2occc2c1
Kd (protein: CATIONIC TRYPSIN, PDB entry 4ab9): 466000 nM (active)

NC1C=CN([C@@H]2O[C@H](CNC(=O)c3c[nH]c4scc[n+]34)[C@@H](O)[C@H]2O)C(=O)N1 (some centres undefined)
Kd (protein: 2-C-methyl-D-erythritol 2,4-cyclodiphosphate synthase, PDB entry 3q8h): 70000 nM (active)

NC1C=CN([C@@H]2O[C@H](CO)[C@@H](O)[C@H]2O)C(=O)N1 (some centres undefined)
Kd (protein: Peptidyl-tRNA hydrolase, PDB entry 4jwk): 4.79 nM (active)

O=C(CCN1CCCCC1)N1CCc2[nH]c(=O)c3cc(F)ccc3c2C1
Kd (protein: Putative ADP-ribosyltransferase Certhrax, PDB entry 4fxq): 1700 nM (active)

C[C@H]1CCC[C@H](C[C@H]2Cc3cc(O)cc(O)c3C(=O)O2)O1
Kd (protein: Lysine--tRNA ligase, PDB entry 4pg3): 14 nM (active)

CC[C@H](C)[C@H](NC(=O)[C@@H](NC(=O)[C@H](CC(C)C)NC(=O)[C@H](C)NC(=O)[C@@H]1CCCN1C(=O)[C@H](CC(C)C)NC(=O)[C@@H](NC(=O)[C@@H]1CCCN1C(=O)[C@H](CCCCN)NC(=O)[C@H](CCCNC(N)N)NC(=O)[C@H](C)N)C(C)C)[C@@H](C)O)C(=O)N[C@@H](C)C(=O)O (H-A[Orn(CH(NH2)2)]KPVLPALTIA-OH)
Kd (protein: Mitogen-activated protein kinase 1 (R77A, E314A, I255G, C162S mutation), PDB entry 4h3q): 8000 nM (active)

CC[C@H](C)[C@H](NC(=O)[C@H](CC(C)C)NC(=O)[C@@H]1CCCN1C(=O)[C@@H]1CCCN1C(=O)[C@@H]1CCCN1C(=O)[C@H](CC(N)=O)NC(=O)[C@H](CO)NC(=O)[C@@H](NC(=O)[C@@H](N)[C@@H](C)O)[C@@H](C)CC)C(=O)N[C@@H](CO)C(=O)N[C@@H](CO)C(=O)N[C@@H](C)C(=O)N[C@@H](CCCCN)C(=O)O (H-TISNPPPLISSAK-OH)
Kd (protein: The MYND domain (NHR4) of ETO, PDB entry 2odd): 109000 nM (active)

CC[C@H](C)[C@H](NC(=O)[C@H](CO)NC(=O)[C@@H]1CCCN1C(=O)[C@H](C)N)C(=O)N[C@@H](CC(=O)O)C(=O)N[C@@H](CCCNC(N)N)C(=O)N[C@@H](CO)C(=O)N[C@H](C(=O)N[C@@H](CCCCN)C(=O)N1CCC[C@H]1C(=O)N1CCC[C@H]1C(=O)N[C@@H](CC(C)C)C(=O)O)[C@@H](C)O (H-APSID[Orn(CH(NH2)2)]STKPPL-OH)
Kd (protein: Grb2-related adaptor protein 2(C-terminal SH3 domain (SH3C) of Mona/Gads, PDB entry 1oeb): 118 nM (active)

CC[C@H](C)[C@H](N)C(=O)N[C@@H](CCC(=O)O)C(=O)N[C@@H](CC(C)C)C(=O)N1CCC[C@H]1C(=O)N[C@@H](CCC(=O)O)C(=O)N[C@H](C(=O)N1CCC[C@H]1C(=O)N[C@@H](CO)C(=O)N[C@@H](CCC(=O)O)C(=O)N1CCC[C@H]1C(=O)N[C@@H](CC(C)C)C(=O)N1CCC[C@H]1C(=O)O)C(C)C (H-IELPEVPSEPLP-OH)
Kd (protein: Vacuolar protein sorting-associating protein 4A, PDB entry 2k3w): 5800 nM (active)

H-ELPLVKI-OH
Kd (protein: Chaperone protein DnaK, PDB entry 4ezz): 6400 nM (active)

CC[C@H](C)[C@H](NC(=O)[C@H](Cc1ccccc1)NC(=O)[C@H](CCCCN)NC(=O)CN)C(=O)N1CCC[C@H]1C(=O)N[C@@H](CO)C(=O)N[C@@H](CCCNC(N)N)C(=O)N1CCC[C@H]1C(=O)N[C@@H](C)C(=O)N1CCC[C@H]1C(=O)N[C@@H](CCCCN)C(=O)N1CCC[C@H]1C(=O)N1CCC[C@H]1C(=O)N[C@@H](CO)C(=O)N[C@@H](CO)C(=O)N[C@@H](C)C(=O)O (H-GKFIPS[Orn(CH(NH2)2)]PAPKPPSSA-OH)
Kd (protein: NAP1-binding protein 2, PDB entry 2lcs): 200 nM (active)

CC[C@H](C)[C@H](NC(=O)[C@@H](NC(=O)[C@@H](N)CS)[C@@H](C)CC)C(=O)N[C@@H](CO)C(=O)N[C@@H](C)C(=O)N[C@@H](CCSC)C(=O)N1CCC[C@H]1C(=O)N[C@H](C(=O)N[C@@H](CCCCN)C(=O)N[C@@H](CO)C(=O)N[C@@H](CO)C(=O)N[C@@H](CCCNC(N)N)C(=O)N[C@@H](CCCCN)C(=O)N[C@@H](C)C(=O)N[C@@H](CCCCN)C(=O)N[C@@H](CCCCN)C(=O)N1CCC[C@H]1C(=O)N[C@@H](C)C(=O)N[C@@H](CCC(N)=O)C(=O)O)[C@@H](C)O (H-CIISAMPTKSS[Orn(CH(NH2)2)]KAKKPAQ-OH)
Kd (protein: DDEF1 SH3 domain, PDB entry 2rqu): 23600 nM (active)

H-KPAAVVAPI-OH
Kd (protein: Ubiquitin ligase SIAH1, PDB entry 2a25): 24000 nM (active)
